Screening results deposited in PubChem by National Center for Advancing Translational Sciences (NCATS).
Marburg entry: inhibitors of Marburg virus binding or entry into cells. Marburg virus pseudotype entry/binding inhibition, cell-based. Potency, µM (top dose mostly 49.2 µM), for inactives: top-dose activity change, negative = inhibition, hits mostly inhibitors. 18,000 tested, 6.5% active. AID 720532
LASV entry inh: Lassa virus entry inhibition; Lassa virus pseudotyped entry inhibition, cell-based qHTS; Potency, µM (highest dose often 49.2 µM), without a hit: top-dose activity change, negative = inhibition, hits mostly inhibitors; 18,000 tested, 4.1% active
Active calls of the source: *; u = inconclusive; x = no result given; ! = not active in a repeat; [ ] = another dose, or the depositor's remark. Shown are actives, neighbours in structure and some others; about 8% of the full set was active somewhere. Calls follow the shape of the full dose curve; tested in HEK293 cells. % is scaled to controls: 0 for no effect and ±100 for the full control effect; potency is read from the fitted curve at half-maximal effect.

SMILES | Marburg entry | LASV entry inh
C[C@@H]1CC2=CCCC2[C@]2(O1)C(=O)N(Cc1ccc(Br)cc1)c1cccc(Br)c12 (some centres not stated) | -25%[8.59 µM] | x
C[C@H]1[C@H](N=[N+]=[N-])[C@H](O)CCO[C@@H]1c1ccccc1 | 13%[8.59 µM] | 8%[8.59 µM]
O[C@@](CCN1CCCCC1)(c1ccccc1)[C@@H]1C[C@H]2C=C[C@@H]1C2 | u | -10%[17.8 µM]
CC(C)NCC(O)COc1cccc2ccccc12 (configuration not stated) | 20µM* | u
CON=C1C[C@]2(C[C@@H]3C[C@@H](C/C=C(\C)C[C@@H](C)/C=C/C=C4\CO[C@@H]5[C@H](O)C(C)=C[C@@H](C(=O)O3)[C@]45O)O2)O[C@H](/C(C)=C/C(C)C)[C@H]1C | 28µM* | 32µM*
CCCC=Cc1ccc(CN2C(C(C)C)C(=O)N(Cc3cn(Cc4ccco4)nn3)CCS2(=O)=O)cc1 (configuration not stated) | u | -10%
CO[C@H]1[C@H](NC(=O)c2ccsc2)c2ccccc2C12CCN(Cc1cnn(C)c1C)CC2 | 4% | 0%
CC(C)C[C@@H](/C=C/S(C)(=O)=O)NC(=O)[C@H](CC(C)C)NC(=O)[C@H](CC(C)C)NC(=O)OCc1ccccc1 | u | 1.1µM*
N#CC(C#N)=NNc1ccc(OC(F)(F)F)cc1 | 3.2µM* | 1.3µM*
COC1C=CC23c4cc5c(cc4CN(CC2O)C3C1)OCO5 (configuration not stated) | 2.2µM* | 7.1µM*
C=CCN=C1N[C@H](c2ccc(Br)cc2)C(C(=O)OC)=C(C)N1Cc1ccccc1 | 1%[8.59 µM] | -5%[8.59 µM]
COc1ccc(N2C(=O)N3[C@H](c4ccccc4)[C@@H](C)C[C@H]4c5ccccc5C[C@]43C2=O)cc1 | 2%[8.59 µM] | 4%[8.59 µM]
CC(=O)c1ccc(C(=O)NCC2Cc3cccc(-c4ncccn4)c3O2)cc1 (configuration not stated) | u | 4%
COC(=O)[C@]1(CC=Cc2ccccc2)C=C[C@@H](C)[C@H](c2ccccc2Br)N1C(=O)C(F)(F)F | 13%[8.59 µM] | 15%[8.59 µM]
CC(C)N=C(N)/N=C(\N)Nc1ccc(Cl)cc1 | -4%[17.8 µM] | 0%[17.8 µM]
CC(=O)OCOC(=O)CN(CC(=O)OCOC(C)=O)c1ccccc1OCCOc1ccccc1N(CC(=O)OCOC(C)=O)CC(=O)OCOC(C)=O | 16µM* | u
COc1ccc(-c2ccc(-c3cc(=O)oc4cc(OC)c(OC)c(OC)c34)cc2)cc1OC | 0% | 18µM*
COC(=O)[C@H](C(C)C)N(Cc1cc(OC)cc(OC)c1)S(=O)(=O)CCl | -23% | x
O=C(Cn1cc(COc2ccc([N+](=O)[O-])cc2)nn1)c1ccc(O)cc1 | 15% | 6%
O=C(c1cccs1)N1C[C@H](O)[C@H](n2cc(C3CC3)nn2)C[C@@H]1c1ccccc1 | -7% | -17%
CN1CCN(C2=Nc3ccccc3Cc3ccccc32)CC1 | u | -5%
CCN1CCCC1CNC(=O)c1cc(S(N)(=O)=O)ccc1OC (configuration not stated) | 3% | 17%
O=C(NCC1CCC2(CCN(Cc3ccccc3O)CC2)O1)C1CCCO1 (configuration not stated) | -23% | -2%
CCC(=O)O[C@@](Cc1ccccc1)(c1ccccc1)[C@@H](C)CN(C)C | 6%[17.8 µM] | -1%[17.8 µM]
O=C(Nc1cccc(C(=O)Nc2ccc(S(=O)(=O)O)c3cc(S(=O)(=O)O)cc(S(=O)(=O)O)c23)c1)Nc1cccc(C(=O)Nc2ccc(S(=O)(=O)O)c3cc(S(=O)(=O)O)cc(S(=O)(=O)O)c23)c1 | 32µM*! | -28%
SMILES | Marburg entry | LASV entry inh
CC(C)(C)NCC(O)CSc1nc(-c2ccc(C(N)=O)s2)cs1 (configuration not stated) | -24% | -8%
CC1=CC[C@@H](COc2ccccc2)O[C@@]2(C1)C(=O)N(Cc1ccc(F)cc1)c1ccccc12 | -2%[8.59 µM] | -11%[8.59 µM]
O=C1Nc2cccc(Br)c2[C@@]12O[C@H](COc1ccccc1)CC1=CCC[C@H]12 | 22%[8.59 µM] | -21%[8.59 µM]
COc1ccc(C(=O)NCCN2Cc3cc(C)ccc3OC(C)C2)c(OC)n1 (configuration not stated) | 2µM* | -4%
Cc1ncc2c(c1CNC(=O)c1ccccc1F)CCN(C(=O)c1ccc3c(c1)OCCO3)C2 | 5% | u
Cc1cc2c(nc1C)CCCN2CC(O)CN1CCN(C)CC1 (configuration not stated) | 18%[8.59 µM] | -17%[8.59 µM]
c1ccc(Cc2nc3ccc(Nc4ncnc5ccccc45)cc3[nH]2)cc1 | 123% | 149%
Cc1cccc([C@H]2[C@@H]3C=CCC[C@@]3(C)C(=O)N2Cc2ccccc2)c1 | -25% | 7%
CNCCCCc1cnc(C)c2[nH]c3ccccc3c12 | 11µM* | u
